# Reference: the supplement of paper PMC6555819
# Test system: RARg homodimer (NR concentration 270 nM)
# Experiment: PBM binding z-score (relative to random genomic background probes); higher = stronger binding; sequences stand for … in GC…GCGATTGACAGCGTAGAATGAAGG
# Outline: (§1)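 Scanned fluorescence from custom Agilent 4×180K protein-binding microarrays was regression-normalized. Binding z-scores use random background probes as reference. Ligand-free nuclear receptor dimers were incubated on the arrays for 1 h and detected with antibodies against each partner (one per run).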
row,Sequence,PBM binding z-score
1,CAAACTAGGTCAAGAAGTCAAAGTCCGCTTCCCG,4.23
2,TCTTGTAGATCAACAGGAGGTCAAGAAAGATCGA,2.84
3,TCAGACAGGTGAAGGGAACTCAGGTACGCAGTCG,0.498
4,ATAATGAGGTTACCAAAGATCAGGGAAACGCTTG,1.95
5,TCGAGTAGGTTAGTCGGGGCATCCAGCCAACATA,-0.131
6,ACAGACAGGTGATGAATGTAACTCAGGCTATCAT,0.506
7,GCTATAAGTTGAAAGGGCAACCGAATGATTCTCG,1.81
8,ATATGTAGGGTAGCTGGGGTCATTCAGACTAGGC,2.23
9,CCGCCTGGGGCAAAGGTTACCATACTCAGTACGA,1.78
10,ACTATTAGTTGACTTAGGGCAACCTATACGACGC,1.05
11,ATCTCTAGGTAAGACTCAGTTCGGTGAAGAACGC,0.192
12,TCTTGTAGATCATAGGTTAAGAAAGCCGAAGCCT,0.187
13,AGAATGAGGTTAGGATCAGGGAAACAGAATACAT,0.965
14,GCTAGTTGGTCAGTAAAAGGTCACCCACCGGTCG,4.94
15,CGCCCAAGGTCAAAGGTCAGTGAAGAGATGACGG,8.27
16,TCTAGTTGGTGAAAGGTCACACACTCGAAATGCG,5.72
17,ATATGTAGGTTAGCTGGGATCATTCAGACTAGGC,0.765
18,CGTCCAAGGTCATAGGACGTCAGTGAAGACAGAT,5.4
19,TCTGCTAGGTCAGTTGGTCAGATAACGAGCTGCC,3.55
20,TAGCCTAGGTCATTCAGGGTCCAGTATAGAAAGC,4.16

row,Sequence,PBM binding z-score
1,ATCTCGAGGTAACCAAGTTCAGTGAATGCCGAAC,1.02
2,CCTTCTGGGCCAAAGGTCATTGATTCCAATGCTC,4.73
3,GTACCAAGGTGAATAGGTCGTTGTTGAGTAGGCG,1.05
4,CGAACTAGGTCATCCAGGACAGTGAGTACATTGA,5.08
5,CGTCCAAGGTCAGCAGGTCAGCGAAAGCGACGTG,7.16
6,GCCATTAGTTGAAAGGGCAACCGAATGATTCTCG,1.32
7,CCTATTAGTTGAACATAAGGGCAACCGAAGCTCG,1.14
8,CAAACTAGGTGAAGGTCAAAGTCGGTTTGTGCCA,4.37
9,CCTACAGGGCCAAAAAGGTCATTGATGCCGATAA,4.56
10,CATACAGGGTCAGCTAGGCCAGATTAGGGACGGC,4.22
11,GGAACGAGGGCATTCGAGTTGATACCATGGCGAT,1.46
12,CCTACTGGGCCACGAAAGGTCATTAATTCAGTGA,3.75
13,TCTCGGAGGACTCGAAGGTCAGAGCTTTCCAGAG,1.24
14,GCAGACAGGTGAAATGCAGGTAACTCAGGGTGGC,0.23
15,AGAAGGAGGTTATTAAGATCAGGGAATTGCGGTC,0.837
16,ATCTCTAGGTAACCAAGTTCAGTGATTGCCGAAC,0.823
17,GCAGACAGGTGAAACGCAGGTAGCTCAGGGTGGC,-0.0233
18,CCTAGTTGGTCAGGAGGTCACACACCGGATATGA,4.78
19,TCTTGTAGATCAACAGGAGGTTAAGAATGATCGA,0.374
20,ACTATTAGTTGAGACGAGGGCAACCAATAGGTTG,0.987

# Test system: RXRa DBDmut IVT, anti-RXR (DBD mutation: RXRa K156A/R161A, NR concentration 90 nM)
# Experiment: as above
# Outline: as §1
row,Sequence,PBM binding z-score
1,CAAACTAGGTCAAGAAGTCAAAGTCCGCTTCCCG,1.32
2,TCTTGTAGATCAACAGGAGGTCAAGAAAGATCGA,0.518
3,TCAGACAGGTGAAGGGAACTCAGGTACGCAGTCG,1.36
4,ATAATGAGGTTACCAAAGATCAGGGAAACGCTTG,1.32
5,TCGAGTAGGTTAGTCGGGGCATCCAGCCAACATA,-0.109
6,ACAGACAGGTGATGAATGTAACTCAGGCTATCAT,-0.126
7,GCTATAAGTTGAAAGGGCAACCGAATGATTCTCG,1.24
8,ATATGTAGGGTAGCTGGGGTCATTCAGACTAGGC,1.78
9,CCGCCTGGGGCAAAGGTTACCATACTCAGTACGA,-0.0654
10,ACTATTAGTTGACTTAGGGCAACCTATACGACGC,0.811
11,ATCTCTAGGTAAGACTCAGTTCGGTGAAGAACGC,0.349
12,TCTTGTAGATCATAGGTTAAGAAAGCCGAAGCCT,0.657
13,AGAATGAGGTTAGGATCAGGGAAACAGAATACAT,0.213
14,GCTAGTTGGTCAGTAAAAGGTCACCCACCGGTCG,-0.12
15,CGCCCAAGGTCAAAGGTCAGTGAAGAGATGACGG,3.9
16,TCTAGTTGGTGAAAGGTCACACACTCGAAATGCG,1.95
17,ATATGTAGGTTAGCTGGGATCATTCAGACTAGGC,0.0124
18,CGTCCAAGGTCATAGGACGTCAGTGAAGACAGAT,3.74
19,TCTGCTAGGTCAGTTGGTCAGATAACGAGCTGCC,0.564
20,TAGCCTAGGTCATTCAGGGTCCAGTATAGAAAGC,2

row,Sequence,PBM binding z-score
1,ATCTCGAGGTAACCAAGTTCAGTGAATGCCGAAC,0.865
2,CCTTCTGGGCCAAAGGTCATTGATTCCAATGCTC,1.41
3,GTACCAAGGTGAATAGGTCGTTGTTGAGTAGGCG,0.135
4,CGAACTAGGTCATCCAGGACAGTGAGTACATTGA,2.58
5,CGTCCAAGGTCAGCAGGTCAGCGAAAGCGACGTG,2.52
6,GCCATTAGTTGAAAGGGCAACCGAATGATTCTCG,0.641
7,CCTATTAGTTGAACATAAGGGCAACCGAAGCTCG,0.521
8,CAAACTAGGTGAAGGTCAAAGTCGGTTTGTGCCA,1.5
9,CCTACAGGGCCAAAAAGGTCATTGATGCCGATAA,1.26
10,CATACAGGGTCAGCTAGGCCAGATTAGGGACGGC,1.47
11,GGAACGAGGGCATTCGAGTTGATACCATGGCGAT,3.31
12,CCTACTGGGCCACGAAAGGTCATTAATTCAGTGA,0.737
13,TCTCGGAGGACTCGAAGGTCAGAGCTTTCCAGAG,0.262
14,GCAGACAGGTGAAATGCAGGTAACTCAGGGTGGC,-0.341
15,AGAAGGAGGTTATTAAGATCAGGGAATTGCGGTC,0.39
16,ATCTCTAGGTAACCAAGTTCAGTGATTGCCGAAC,1.02
17,GCAGACAGGTGAAACGCAGGTAGCTCAGGGTGGC,-0.578
18,CCTAGTTGGTCAGGAGGTCACACACCGGATATGA,0.706
19,TCTTGTAGATCAACAGGAGGTTAAGAATGATCGA,0.333
20,ACTATTAGTTGAGACGAGGGCAACCAATAGGTTG,0.665
